Records with an inconclusive call do not appear. Activity calls are given as the source filed them. Calls follow the shape of the dose curve; as a rule, active = well fitted curve in the direction sought with a large enough effect; inconclusive = small, poorly fitted or top-dose-only effect, or another doubt; inactive = no such curve, though single readings can be large; an effect the other way counts as inactive or inconclusive.
Tests used:
[1] = Quantitative High-Throughput drug screen in 47 multiple myeloma cell lines against the NCATS MIPE library collection: FR4_PLB cell viability assay (AID 1918924; also: nearly all actives have a fitted effect of over 35% in size)
Method in brief: (§1)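 Myeloma cell lines, 500 cells per well, exposed to MIPE 4.0 library compounds for 48 h at 37C, 5% CO2. Viability from ATP by CellTiter-Glo luminescence; normalised to DMSO (100%) and media-only (0%) wells.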

[2] = Quantitative High-Throughput drug screen in 47 multiple myeloma cell lines against the NCATS MIPE library collection: Delta47_JCRB cell viability assay (AID 1918925; also: nearly all actives have a fitted effect of over 45% in size)
Method in brief: (§2)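 Relative luminescence from CellTiter-Glo served as the viability signal, referenced to DMSO-treated (100%) and cell-free medium (0%) controls. Treatment lasted 48 hours at 37C with 500 cells per well.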

[3] = Quantitative High-Throughput drug screen in 47 multiple myeloma cell lines against the NCATS MIPE library collection: EJM_DSMZ cell viability assay (AID 1918926; also: nearly all actives have a fitted effect of over 30% in size)
Method in brief: as §2

[4] = Quantitative High-Throughput drug screen in 47 multiple myeloma cell lines against the NCATS MIPE library collection: AMO1_DSMZ cell viability assay (AID 1918927; also: nearly all actives have a fitted effect of over 30% in size)
Method in brief: as §2

[5] = Quantitative High-Throughput drug screen in 47 multiple myeloma cell lines against the NCATS MIPE library collection: ARD_JJKsccE7 cell viability assay (AID 1918929)
Method in brief: as §2

[6] = Quantitative High-Throughput drug screen in 47 multiple myeloma cell lines against the NCATS MIPE library collection: Karpas620_DSMZ cell viability assay (AID 1918959); also: nearly all actives have a fitted effect of over 30% in size
Method in brief: as §1

[7] = Quantitative High-Throughput drug screen in 47 multiple myeloma cell lines against the NCATS MIPE library collection: KMM1_JCRB cell viability assay (AID 1918960); also: nearly all actives have a fitted effect of over 30% in size
Method in brief: (§3)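 Myeloma cells, 500 per well, were exposed to MIPE 4.0 drugs by pin transfer for 48 h at 37 °C, 5% CO2. Viability was read as ATP luminescence with CellTiter-Glo, normalised to DMSO-only (100%) and medium-only (0%) wells.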

[8] = Quantitative High-Throughput drug screen in 47 multiple myeloma cell lines against the NCATS MIPE library collection: KHM11_PLB cell viability assay (AID 1918962); also: nearly all actives have a fitted effect of over 35% in size
Method in brief: as §1

[9] = Quantitative High-Throughput drug screen in 47 multiple myeloma cell lines against the NCATS MIPE library collection: JIM3_ECACC cell viability assay (AID 1918963; also: nearly all actives have a fitted effect of over 35% in size)
Method in brief: as §1

[10] = Quantitative High-Throughput drug screen in 47 multiple myeloma cell lines against the NCATS MIPE library collection: H1112_PLB cell viability assay (AID 1918967; also: nearly all actives have a fitted effect of over 30% in size)
Method in brief: as §2

[11] = Quantitative High-Throughput drug screen in 47 multiple myeloma cell lines against the NCATS MIPE library collection: KMS27_JCRB cell viability assay (AID 1918970); also: nearly all actives have a fitted effect of over 30% in size
Method in brief: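 CellTiter-Glo luminescence after 48 h drug exposure at 37 °C; 500 cells/well, 1536-well format, pin-tool compound addition; DMSO = 100%, media-only = 0% viability.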

[12] = Quantitative High-Throughput drug screen in 47 multiple myeloma cell lines against the NCATS MIPE library collection: KMS12BM_JCRB cell viability assay (AID 1918971); also: nearly all actives have a fitted effect of over 35% in size
Method in brief: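 Viability readout: CellTiter-Glo luminescence following 5 min room-temperature incubation with reagent. Prior exposure: 48 h, 37C, humidified 5% CO2, 500 cells per well.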

[13] = Quantitative High-Throughput drug screen in 47 multiple myeloma cell lines against the NCATS MIPE library collection: KMS12PE_JCRB cell viability assay (AID 1918972); also: nearly all actives have a fitted effect of over 30% in size
Method in brief: as §1

[14] = Quantitative High-Throughput drug screen in 47 multiple myeloma cell lines against the NCATS MIPE library collection: KMS20_JCRB cell viability assay (AID 1918973); also: nearly all actives have a fitted effect of over 45% in size
Method in brief: as §2

[15] = Quantitative High-Throughput drug screen in 47 multiple myeloma cell lines against the NCATS MIPE library collection: ARP1_JJKsccF8 cell viability assay (AID 1918928; also: nearly all actives have a fitted effect of over 40% in size)
Method in brief: as §3

[16] = Quantitative High-Throughput drug screen in 47 multiple myeloma cell lines against the NCATS MIPE library collection: INA6_PLB cell viability assay (AID 1918965; also: nearly all actives have a fitted effect of over 55% in size)
Method in brief: as §1

[17] = Quantitative High-Throughput drug screen in 47 multiple myeloma cell lines against the NCATS MIPE library collection: Karpas25_ECACC cell viability assay (AID 1918968; also: nearly all actives have a fitted effect of over 35% in size)
Method in brief: as §2

[18] = Quantitative High-Throughput drug screen in 47 multiple myeloma cell lines against the NCATS MIPE library collection: Karpas417_ECACC cell viability assay (AID 1918961); conditions: Karpas417 myeloma viability, CellTiter-Glo ATP luminescence, 48 h; viability (% of DMSO): at 45.8 µM (top of the series)
Method in brief: as §1

[19] = Quantitative High-Throughput drug screen in 47 multiple myeloma cell lines against the NCATS MIPE library collection: JIM1_ECACC cell viability assay (AID 1918964)
Method in brief: as §2

[20] = Quantitative High-Throughput drug screen in 47 multiple myeloma cell lines against the NCATS MIPE library collection: JJN3_DSMZ cell viability assay (AID 1918966; also: nearly all actives have a fitted effect of over 50% in size)
Method in brief: as §2
Potency is read from the fitted curve at half-maximal effect.

For `C[C@H]1[C@H](NC(=O)C(=NOC(C)(C)C(=O)O)c2csc(N)n2)C(=O)N1S(=O)(=O)O`, the Potency [1] was “inactive”, the Potency [2] was “inactive” and the Potency [3] was “inactive”. For the same compound, the Potency [4] was “inactive”, the Potency [5] was “inactive” and the Potency [6] was “inactive”. The Potency [7] was “inactive”, the Potency [8] was “inactive” and the Potency [9] was “inactive”. For the same compound, the Potency [10] was “inactive”, the Potency [11] was “inactive” and the Potency [12] was 1.48 µM (active). For the same compound, the Potency [13] was “inactive” and the Potency [14] was 16.6 µM (active).

For `COC[C@@H](c1ccc(C(F)(F)F)cc1)N1CCN(C2(C)CCN(C(=O)c3c(C)ncnc3C)CC2)C[C@H]1C`, the Potency [1] was “inactive”, the Potency [2] was 23.5 µM (active) and the Potency [3] was “inactive”. The Potency [4] was 16.6 µM (active), the Potency [15] was “inactive” and the Potency [8] was “inactive”. For the same compound, the Potency [16] was 26.4 µM (active), the Potency [10] was 13.2 µM (active) and the Potency [17] was 8.33 µM (active). For the same compound, the Potency [11] was “inactive” and the Potency [12] was “inactive”.

With `COc1ccc2cccc(CCNC(C)=O)c2c1` the Potency [1] was “inactive”, the Potency [2] was “inactive” and the Potency [3] was “inactive”. The Potency [4] was “inactive”, the Potency [15] was “inactive” and the Potency [6] was “inactive”. For the same compound, the Potency [7] was “inactive”, the Potency [8] was “inactive” and the Potency [9] was “inactive”. For the same compound, the Potency [17] was “inactive”, the Potency [11] was “inactive” and the Potency [13] was “inactive”.

For `Cc1c(O)cccc1C(=O)N[C@@H](CSc1ccccc1)[C@H](O)CN1C[C@H]2CCCC[C@@H]2C[C@@H]1C(=O)NC(C)(C)C`, the Potency [1] was 26.4 µM (active), the Potency [2] was 20.9 µM (active) and the Potency [3] was 23.5 µM (active). For the same compound, the Potency [4] was 16.6 µM (active), the Potency [15] was 23.5 µM (active) and the Potency [5] was 16.6 µM (active). The Potency [6] was 14.8 µM (active), the Potency [7] was 18.7 µM (active) and the Potency [18] was 14.8 µM (active). For the same compound, the Potency [8] was 18.7 µM (active), the Potency [9] was 20.9 µM (active) and the Potency [19] was 9.35 µM (active). For the same compound, the Potency [16] was 23.5 µM (active), the Potency [20] was 18.7 µM (active) and the Potency [11] was 16.6 µM (active). For the same compound, the Potency [12] was 20.9 µM (active) and the Potency [13] was 10.5 µM (active).

With `c1ccc2c(Cc3c[nH]c4ccccc34)c[nH]c2c1` the Potency [1] was 20.9 µM (active), the Potency [2] was 0.935 µM (active) and the Potency [3] was 1.48 µM (active). For the same compound, the Potency [4] was 8.33 µM (active), the Potency [15] was 20.9 µM (active) and the Potency [6] was 9.35 µM (active). For the same compound, the Potency [8] was 4.18 µM (active), the Potency [9] was 10.5 µM (active) and the Potency [16] was 3.32 µM (active). The Potency [20] was 26.4 µM (active), the Potency [10] was 1.05 µM (active) and the Potency [17] was 1.05 µM (active). For the same compound, the Potency [11] was 7.43 µM (active), the Potency [12] was 20.9 µM (active) and the Potency [13] was 5.9 µM (active). The Potency [14] was 2.96 µM (active).

For `CN(C)Cc1ccc(-c2nc3cccc4c3n2CCNC4=O)cc1`, the Potency [1] was 23.5 µM (active), the Potency [2] was 23.5 µM (active) and the Potency [3] was 20.9 µM (active). For the same compound, the Potency [4] was 18.7 µM (active), the Potency [6] was 23.5 µM (active) and the Potency [7] was 18.7 µM (active). The Potency [18] was 14.8 µM (active), the Potency [8] was 11.8 µM (active) and the Potency [9] was 20.9 µM (active). For the same compound, the Potency [19] was 11.8 µM (active), the Potency [16] was 16.6 µM (active) and the Potency [20] was 18.7 µM (active). The Potency [10] was 20.9 µM (active), the Potency [17] was 23.5 µM (active) and the Potency [11] was 20.9 µM (active).

For `Clc1ccc(C(c2ccc(Cl)cc2)n2cc[n+](CC(OCc3ccc(Cl)cc3Cl)c3ccc(Cl)cc3Cl)c2)cc1` (stereo not given), the Potency [1] was 20.9 µM (active), the Potency [2] was 8.33 µM (active) and the Potency [3] was 16.6 µM (active). The Potency [4] was 16.6 µM (active), the Potency [15] was 11.8 µM (active) and the Potency [5] was 11.8 µM (active). For the same compound, the Potency [6] was 9.35 µM (active), the Potency [7] was 8.33 µM (active) and the Potency [18] was 8.33 µM (active). For the same compound, the Potency [8] was 10.5 µM (active), the Potency [9] was 16.6 µM (active) and the Potency [19] was 8.33 µM (active). For the same compound, the Potency [16] was 8.33 µM (active), the Potency [20] was 20.9 µM (active) and the Potency [10] was 11.8 µM (active). For the same compound, the Potency [17] was 7.43 µM (active), the Potency [11] was 7.43 µM (active) and the Potency [12] was 23.5 µM (active). The Potency [13] was 7.43 µM (active) and the Potency [14] was 8.33 µM (active).

For `C[N+]1(C)[C@@H]2CC(OC(=O)[C@H](CO)c3ccccc3)C[C@H]1[C@H]1O[C@@H]12` (stereo not given in full), the Potency [1] was “inactive”, the Potency [2] was “inactive” and the Potency [3] was “inactive”. For the same compound, the Potency [4] was “inactive”, the Potency [6] was “inactive” and the Potency [7] was “inactive”. For the same compound, the Potency [19] was “inactive”, the Potency [10] was “inactive” and the Potency [11] was “inactive”. The Potency [12] was “inactive”, the Potency [13] was “inactive” and the Potency [14] was “inactive”.

For `CCOC1OC(=O)C[C@H]1NC(=O)[C@@H]1CCCN1C(=O)[C@@H](NC(=O)c1ccc(N)c(Cl)c1)C(C)(C)C` (stereo not given in full), the Potency [1] was “inactive”, the Potency [2] was “inactive” and the Potency [3] was “inactive”. For the same compound, the Potency [4] was 18.7 µM (active), the Potency [6] was 4.69 µM (active) and the Potency [7] was 29.6 µM (active). For the same compound, the Potency [18] was “inactive”, the Potency [9] was “inactive” and the Potency [16] was “inactive”. The Potency [10] was “inactive”, the Potency [11] was 5.26 µM (active) and the Potency [12] was “inactive”. For the same compound, the Potency [13] was 11.8 µM (active).

In the case of `CC=CC[C@@H](C)C(=O)[C@H]1C(=O)N[C@@H](C(C)C)C(=O)N(C)CC(=O)N(C)[C@@H](CC(C)C)C(=O)N[C@@H](C(C)C)C(=O)N(C)[C@@H](CC(C)C)C(=O)N[C@@H](C)C(=O)N[C@H](C)C(=O)N(C)[C@@H](CC(C)C)C(=O)N(C)[C@@H](CC(C)C)C(=O)N(C)[C@@H](C(C)C)C(=O)N1C`, the Potency [1] is reported as 23.5 µM (active), the Potency [2] is reported as 23.5 µM (active) and the Potency [3] is reported as “inactive”. For the same compound, the Potency [15] was 18.7 µM (active), the Potency [9] was 23.5 µM (active) and the Potency [11] was 4.69 µM (active). For the same compound, the Potency [12] was 23.5 µM (active), the Potency [13] was “inactive” and the Potency [14] was 1.32 µM (active).

With `NC(=O)c1cnc(-c2ccc(C3(N)CCC3)cc2)c(-c2ccccc2)c1` the Potency [1] was “inactive”, the Potency [2] was 6.62 µM (active) and the Potency [3] was 1.66 µM (active). The Potency [15] was 8.33 µM (active), the Potency [16] was 10.5 µM (active) and the Potency [10] was 4.18 µM (active). For the same compound, the Potency [17] was 13.2 µM (active) and the Potency [12] was 8.33 µM (active).

For `O=C(Nc1cc(Cl)cc2c1[nH]c1cnccc12)c1cccnc1`, the Potency [1] was 1.87 µM (active), the Potency [2] was 4.18 µM (active) and the Potency [3] was 10.5 µM (active). For the same compound, the Potency [4] was “inactive”, the Potency [6] was “inactive” and the Potency [7] was 6.62 µM (active). The Potency [9] was “inactive”, the Potency [16] was 16.6 µM (active) and the Potency [10] was 1.48 µM (active). The Potency [17] was 5.9 µM (active), the Potency [11] was “inactive” and the Potency [12] was 18.7 µM (active). For the same compound, the Potency [13] was “inactive”.
